Hits are enriched below; roughly 12% of the tested compounds scored in any of these assays.
CHX counter: counter-screen for Shiga toxin inhibitors: cycloheximide protein synthesis inhibition | cell reporter, cycloheximide protein synthesis inhibition counterscreen | max response, % | 300,000 compounds, 12% hits; in the data active means max response mostly above about 13%, no sharp cut-off; inactive means mostly below about 14%; further: read at 38.3 µM for the half of the compounds with a filed dose; 0% is about no effect
Shiga inhibitor: inhibitors of Shiga toxin in Vero cells. Vero cells, Shiga toxin protein synthesis inhibition reporter. inhibition, % at 38.7 µM. 290,000 compounds, 9.2% hits. AID 2315; in the data active means inhibition mostly above about 28%, no sharp cut-off; inactive means mostly below about 43%; further: 0% is about no effect
LASV entry inh: Lassa virus entry inhibition. Lassa virus pseudotype entry inhibition, cell reporter. Potency, µM (highest dose often 37.9 µM), without a hit: at the top dose activity change, negative = inhibition, most hits filed as inhibitors. 300,000 compounds, 1.2% hits. AID 540256; calls by dose curve; tested in HEK293 cells; further: potency means the concentration at half of the fitted maximal effect; on the % scale 0 is the no-effect control and ±100 the full control effect; nearly all actives have a fitted effect of over 50% in size
MARV entry inh: blocks Marburg virus binding to or entry into cells. Marburg virus pseudotyped entry inhibition, cell reporter. Potency, µM (highest dose often 37.8 µM), without a hit: at the top dose activity change, negative = inhibition, hits mostly inhibitors. 300,000 compounds, 1.8% hits. AID 540276; calls by dose curve; tested in HEK293 cells; further: potency means the concentration at half of the fitted maximal effect; on the % scale 0 is the no-effect control and ±100 the full control effect
* = called active by the depositor; ? = inconclusive; nt = no result shown; [ ] = dose if it differs, or a comment.

SMILES	CHX counter	Shiga inhibitor	LASV entry inh	MARV entry inh
COc1ccc(OC)c(C2CC(=O)Oc3c2c(=O)n(C)c2ccccc32)c1 (stereo not given)	nt	nt	-10%[46.1 µM]	29%[46.1 µM]
O=C(NNC(=O)c1ccccc1Br)c1ccc(Cl)c(Cl)c1	0	3	-4%	-2%[46.1 µM]
CC(=O)Nc1ccc(NC(=S)NC(=O)/C=C/c2ccco2)cc1	-4	nt	-3%[46.1 µM]	-12%[46.1 µM]
O=S(=O)(Nc1ccc2c(c1)OCCO2)c1cccc(F)c1	25*	25	nt	nt
Brc1ccc(-c2cn3ccccc3n2)cc1	35*	52*	2.8µM*	?
COc1ccc(N(CC(O)CN2CCOCC2)S(=O)(=O)c2ccccc2)cc1 (stereo not given)	-1	18	2%	16%
Nc1nnc(Cc2cccc(Br)c2)s1	-1	11	-15%[46.1 µM]	7%[46.1 µM]
Cc1ccc(NC(=O)c2ccc3snnc3c2)cc1	18*	29	?	?
O=c1oc2c(CN3CCCCC3)c(O)ccc2cc1-c1nc2ccccc2[nH]1	12*	13	2%	5%
OC(CCc1cccc(Cl)c1)c1cccs1 (stereo not given)	35*	44*	nt	nt
CC(C)(C)NC(=O)/C=C/c1cccs1	17*	22	nt	nt
COc1ccc(-c2nn(-c3ccccc3)cc2CO)cc1	61*	164*	19%	?
Cc1csc(NC(=O)c2sc3nc(-c4cccs4)ccc3c2N)n1	41*	69*	?	?
COc1cccc(CN(C)C(=O)c2[nH]c(C)c(C(C)=O)c2C)c1OC	-2	2	-2%	?
Cc1nc(C(N)=O)nc2ccccc12	1	15	nt	nt
C=CCn1c(O)c(C(C)=Nc2cccc(C(F)(F)F)c2)c(=O)[nH]c1=O	-3	-14	0%	?
COc1cccc(NC(=O)CCSc2nc(-c3ccco3)cc(C(F)(F)F)n2)c1	nt	nt	8%[46.1 µM]	-7%[46.1 µM]
CCc1cc2c(nc1CC)CCN(CC/C(C)=N/OC[C@@H](O)[C@@H]1O[C@@H]3OC(C)(C)O[C@@H]3[C@H]1O)C2	nt	nt	nt	-6%[14.2 µM]
CC(Sc1nnc(-c2cccnc2)o1)C(=O)NC1CCCC1 (stereo not given)	nt	nt	4%	-28%
CCN=c1scc(-c2cccs2)n1/N=C/c1cc(OC)ccc1O	51*	41	?	?
O=c1c2c3c(sc2nc2n1CCCC2)CCCC3	19*	42*	4%	?
CC(=O)Nc1ccc(S(=O)(=O)N2CCN(C(=O)c3ncoc3-c3ccccc3C)CC2)cc1	-6	-7	-32%	-9%[46.1 µM]
N#C/C(=C\c1ccc(OCc2ccc(C(=O)O)cc2)cc1)C(=O)N1CCOCC1	99*	179*	1.8µM*	0.92µM*
CCCCSc1ncnc2[nH]ncc12	23*	25	nt	nt
C/C(=N\NC(=O)Cc1c[nH]c2ccccc12)c1ccc2ccccc2c1	10	33	4µM*	?
SMILES	CHX counter	Shiga inhibitor	LASV entry inh	MARV entry inh
Cn1ncc(Br)c1C(=O)Nc1ccc(Br)cn1	-3	-2	9%	0%
COC(=O)c1cc(NC(=O)CN(c2cccc(OC)c2)S(=O)(=O)c2ccccc2)ccc1Cl	-1	0	10µM*	16µM*
COC(=O)NCC(C)OC(=O)Nc1ccc(Cl)cc1 (stereo not given)	11	55*	1%[46.1 µM]	-2%[46.1 µM]
O=C(NCCCn1ccnc1)c1cc2ccccc2oc1=O	13*	-3	-6%	0%
COc1cc2c(cc1Nc1nc(Nc3ccsc3C(N)=O)c3cc[nH]c3n1)N(C(=O)CN(C)C)CCC2(C)C	nt	nt	0.5µM*	nt
c1ccc2c(c1)Oc1cccc3cccc-2c13	12*	25*	nt	nt
Cc1ccc(Sc2ccc(N3CCCC(C(=O)Nc4ccc(F)c(Cl)c4)C3)nn2)cc1 (stereo not given)	nt	nt	?	-4%[46.1 µM]
Cc1cc(N2CCOCC2)ccc1/C=C\[N+](=O)[O-]	-11	-14	21µM*	?
CCOc1c(CNCCCSc2nc(C)cc(C)n2)cccc1OC	-3	-5	nt	nt
O=C(Nc1ccc2c(c1)CCC2)c1ncoc1-c1ccccc1F	27*	79	-7%[46.1 µM]	3%[46.1 µM]
COc1ccccc1NC1=C(Cl)C(=O)N(c2ccccc2)C1=O	19	1	?	-3%
COc1ccc(C(CNC(=O)C(CCSC)NC(=O)c2ccccc2OC)N2CCCCC2)cc1 (stereo not given)	-1	-2	9%	20%
C/C(=N\NC(=O)c1ccc(Br)cc1)c1cccnc1	22*	45	27%[46.1 µM]	?
NNC(=O)c1ccc(O)cc1	nt	nt	6%	?
CCOC(=O)Cc1csc(NC(=O)Cc2ccc(Cl)cc2)n1	-1	-8	-28%[46.1 µM]	?
CC(=O)Oc1c(-c2ccc(Br)o2)oc2ccccc2c1=O	13*	39	?	?
CN(C)c1ccc(CNc2ccc3c(c2)ncn3C(C)(C)C)cc1	28*	58*	?	23%[46.1 µM]
Cc1csc2nc(NC(=O)c3ccccc3)sc(=O)c12	12*	26	13%	1%
CCOc1cc(/C=N/NC(=O)C(OC)c2ccccc2)ccc1O (stereo not given)	-2	-6	nt	nt
O=C(c1ccco1)N1CCN(Cc2ccc(Cl)cc2)CC1	-2	-2	3%	-21%[46.1 µM]
O=C(CSc1nnc(-c2csc3c2CCCC3)o1)Nc1ccccc1	58*	55*	nt	nt
COc1ccc(CN(C)Cc2nc3scc(-c4ccccc4)c3c(=O)[nH]2)cc1OC	-2	-4	-19%	?
CC(/C=C/c1cccc([N+](=O)[O-])c1)=N\NC(=O)c1ccncc1	-1	14	-2%	-39%
O=C(CSc1nc2ccccc2n1-c1ccccc1)Nc1ncc(Cl)cc1Cl	-2	-4	2.5µM*	1.1µM*
O=C(O)c1cn2c3c(ccc(Cl)c3c1=O)OCC2	-3	21	24%	8%
SMILES	CHX counter	Shiga inhibitor	LASV entry inh	MARV entry inh
CCOC(=O)Cc1csc(N/N=C\c2ccc(N(C)C)cc2)n1	24*	64*	nt	nt
NNC(=O)Cn1c2c(c3c1CCCC3)CCCC2	nt	nt	nt	1%[46.1 µM]
CC(C)N(C(=O)Nc1ccc2nccnc2c1)C(C)C	25	41	4%	22%
O=C(C[n+]1ccccc1)Nc1ccccc1[N+](=O)[O-]	-1	-6	16%[46.1 µM]	9%[46.1 µM]
CS(=O)(=O)N1CCN(c2ccc(NC(=O)c3ccccc3)cc2)CC1	37*	82*	-5%	-24%[46.1 µM]
Cc1cccc(NC(=O)CN(C)S(=O)(=O)c2cccs2)c1	15*	101*	9%	14%
CCC1CCCCN1C(=O)COc1cccc2c1CCN(C)C2=O (stereo not given)	5	-5	6%	-12%[46.1 µM]
COc1cc2c(cc1OC)n(Cc1ccc([N+](=O)[O-])cc1)c(=O)n1nc(-c3ccccc3)nc21	nt	nt	-28%[46.1 µM]	nt
COc1ccc(OC)c(C2CC(c3ccccc3)=NN2C(=S)Nc2ccccc2)c1 (stereo not given)	8	31	nt	nt
CCN(CC)CCOC(=O)c1ccc2c(c1)OCCO2	16	29	-15%	21%
COCCNC(C(=O)Nc1ccc(C)cc1[N+](=O)[O-])c1ccccc1 (stereo not given)	28*	38	3%	22%[46.1 µM]
Cc1ccc(NC(=O)c2ccc(Cl)cc2Cl)cc1O	39*	94*	nt	nt
CCc1cnc2c(c1SCc1cc(OC)cc(OC)c1)c(=O)n(C)c(=O)n2C	nt	nt	-13%[46.1 µM]	nt
COc1ccc(C(C(=O)NC2CCCC2)N(Cc2cccnc2)C(=O)c2snc(C(N)=O)c2N)cc1OC (stereo not given)	-7	-7	15%[46.1 µM]	-24%[46.1 µM]
COCCNC(=O)NC12CC3CC(CC(C3)C1)C2	-3	-3	nt	nt
C=CCOn1c(=O)c(-c2cc3ccccc3o2)[n+]([O-])c2ccccc21	38*	120*	3%	?
COc1ccc(NC(=O)Nc2cc(C)ccc2OC)cc1	24*	0	-4%	0%
C(=C\c1ccccn1)/c1ccccn1	64*	105*	6%	7%[46.1 µM]
CC(=O)Nc1ccc(NC(=O)c2ccccc2F)cc1	20*	58*	11%	?

Compound activity deposited in PubChem by National Center for Advancing Translational Sciences (NCATS).
